# From PubChem
# A selection: hits, their analogues and other compounds. The true share with any hit is near 2%.
# aSyn rescue – qHTS of alpha-syn Inhibitors; Yeast expressing alpha-synuclein, growth rescue, BacTiter-Glo, 24 h; Potency, µM (highest dose often 46.1 µM), for inactives: at the top dose growth rescue (activation), hits mostly activators; 370,000 compounds, 0.14% hits; AID 652106, 2013; also: % of control where 0% means no effect; nearly all actives have a fitted effect of over 65% in size
#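 Galactose-induced alpha-syn yeast (OD600=0.02, raffinose-pregrown) + pinned cpd, 24 hr, 30 deg C; growth by BacTiter-Glo luminescence. Growth restoration scores as activation.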
# TDP-43 yeast inh – qHTS of TDP-43 Inhibitors; Potency, µM (titrated, usually from 46.1 µM), without a hit: at the top dose growth rescue (activation), actives largely listed as activators; TDP-43 expressing yeast growth rescue, BacTiter-Glo, 24 h; 410,000 compounds, 1.8% hits; also: % of control where 0% means no effect; nearly all actives have a fitted effect of over 50% in size
#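 Readout is BacTiter-Glo luminescence of cell growth, so inhibitors register as activators. TDP-43-expressing yeast at OD600=0.02 in galactose medium, after raffinose pregrowth to mid-log, were incubated with compound for 24 hr at 30 deg C.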
# Abeta yeast res – qHTS for compounds that reverse cellular toxicity of Amyloid beta (A-beta) peptide in yeast: Primary Screen; 410,000 compounds, 0.063% hits; yeast expressing A-beta42, growth rescue, OD600, 48 h; response scale: 0% DMSO, 100% iron-clioquinol control; Potency, µM (titrated, usually from 46.1 µM), usual class: activators; AID 1347071, 2019; also: nearly all actives have a fitted effect of over 55% in size
#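 Yeast A-beta toxicity model in growth medium with pinned compounds, 48 h at 30 C; growth read as absorbance at 600 nm. Normalized to FeCl3/clioquinol equimolar mix (positive) and DMSO (negative).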
# FUS yeast rescue – qHTS for Suppressors of FUS Proteinopathy: Primary screen using FUS-linked yeast assay. 390,000 compounds, 0.24% hits. Potency, µM (top dose mostly 76.6 µM), actives largely listed as activators. S. cerevisiae FUS-expressing, growth rescue, OD600, 24 h. AID 1347120, 2019;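 also: plate controls were DMSO vehicle for no effect and reference control for full effect; nearly all actives have a fitted effect of over 55% in size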
#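 Steps: raffinose overnight preculture; dilution to OD 0.005 in 2% galactose minimal medium; compound addition (concentration series); 24hr at 30C, 99% humidity; absorbance read at 600 nm.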
# GRP78 ERSR act – qHTS for Inducers of the Endoplasmic Reticulum Stress Response (ERSR) in Human Glioma: qHTS; AID 602332, 2012; Potency, µM, without a hit: at the highest dose activation, hits mostly activators; 420,000 compounds, 0.02% hits; U87-MG GRP78 promoter luciferase reporter, 16 h; also: series mostly up to about 76 µM; % of control where 0% means no effect; nearly all actives have a fitted effect of over 35% in size
#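 Stably transfected U87-MG human glioma cells carrying a GRP78-based luminescent sensor were seeded at 1000 cells/well, pin-dosed with compounds and incubated 16 h. Luciferase reagent was then added, and end-point luminescence was read after 10 min at room temperature.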
# MBNL1 CUG block – qHTS Assay for Inhibitors of MBNL1-poly(CUG) RNA binding; TR-FRET MBNL1-His/biotin-(CUG)12 binding, 665/545 ratio; Potency, µM (series often up to 57.5 µM), for inactives: at the highest dose activity change, negative = inhibition, usual class: inhibitors; 280,000 compounds, 0.036% hits; AID 2675, 2010; active = well fitted inhibition curve with a large enough effect in the signal ratio, with a control signal flat, not every such curve was filed as active; inconclusive = small, poorly fitted or top-dose-only effect, or effect the other way, or a change in a side signal; inactive = no such curve, though single readings can be large or run the other way; the % refers to the signal ratio; also: % is scaled to controls: 0 for no effect and ±100 for the full control effect
# Target sequence (Q9NR56 whole entry, looked up): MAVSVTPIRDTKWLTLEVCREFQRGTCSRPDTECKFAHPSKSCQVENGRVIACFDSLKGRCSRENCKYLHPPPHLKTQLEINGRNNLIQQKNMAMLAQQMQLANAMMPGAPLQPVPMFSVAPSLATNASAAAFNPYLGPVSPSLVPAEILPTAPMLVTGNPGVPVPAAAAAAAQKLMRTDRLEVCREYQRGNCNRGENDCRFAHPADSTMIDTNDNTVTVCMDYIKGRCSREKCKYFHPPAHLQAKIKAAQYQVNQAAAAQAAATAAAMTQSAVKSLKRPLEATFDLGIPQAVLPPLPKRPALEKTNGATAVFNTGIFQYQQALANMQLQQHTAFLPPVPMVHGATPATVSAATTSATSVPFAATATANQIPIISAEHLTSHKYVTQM
#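 His-tagged MBNL1 binding to biotinylated (CUG)12 RNA was measured by TR-FRET using terbium anti-His antibody (0.055 ng/ul final) and streptavidin-XL665 (5 nM final). Compounds were titrated 92 nM to 58 uM; 60 min at room temperature.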
# * = called active by the depositor; i = inactive; u = inconclusive; x = not tested or not shown; [ ] = remark or other dose. Unless noted, calls follow the shape of the dose curve; as a rule, active = well fitted curve in the direction sought with a large enough effect; inconclusive = small, poorly fitted or top-dose-only effect, or another doubt; inactive = no such curve, though single readings can be large; an effect the other way counts as inactive or inconclusive. Potency is read from the fitted curve at half-maximal effect.
SMILES,aSyn rescue,TDP-43 yeast inh,Abeta yeast res,FUS yeast rescue,GRP78 ERSR act,MBNL1 CUG block
Cc1cnc(C)c(-c2ccc(F)c3c2OC(CNC(=O)Cc2c(F)cccc2F)C3)n1 (configuration not stated),x,x,x,x,-6%,x
Clc1ccccc1N/N=C/c1ccc2c(c1)OCO2,-20%,18µM*,i,i,1%,u
CC(C)(C)c1ccc2c(c1)OC(C(=O)N/N=C/c1ccc[nH]1)CO2 (configuration not stated),x,x,x,i,x,x
C#CCNC(=O)C1=C[C@@H](c2cn(C(C)=O)c3ccccc23)C[C@@H](OCc2ccc(CO)cc2)O1,2%,1%,i,u,-2%,0%
O=c1cc(-c2ccc(C3CCCCC3)cc2)[nH][nH]1,10%,18µM*,i,i,-3%,-6%
COc1ccc(C)cc1NC(=O)c1c(C)oc2ncn(CC(C)C)c(=O)c12,x,16µM*,i,u,0%,x
Nc1nc(-c2ccc(NC(=O)c3ccco3)cc2)cs1,-13%,-31%,i,i,-12%,21%
CC(C)Cc1nc2cc(NS(=O)(=O)N(C)C)cc(C(=O)N3CCc4sccc4C3)c2n1C,x,x,x,x,8%,x
O=C(c1cc(-c2ccccc2)n[nH]1)N1CCc2c([nH]c3ccccc23)C1c1ccccn1 (configuration not stated),u,18µM*,u,u,-4%,2%
CC1CCCCN1C(=O)c1cccc(NC2=C(Cl)C(=O)N(Cc3ccccc3)C2=O)c1 (configuration not stated),16%,18µM*,i,i,-9%,x
Cc1nc(N2CCCCC2)c2c(-c3cccs3)csc2n1,-17%,16µM*,i,i,-4%,22%
CCc1ccccc1NC(=O)c1ccc(F)c(S(=O)(=O)N2CCN(c3ccccc3OC)CC2)c1,x,23%,8.9µM*,u,-3%,x
COc1cc(OC)c2nc(-c3cc4c(c(OC)c3)OCCN(Cc3cn(C)nc3C)C4)cc(C)c2c1,x,x,x,x,2%,x
CCc1cccc2sc(N3CCN(C(=O)C4CC4)CC3)nc12,x,11µM*,i,i,-1%,x
O=C(Nc1cc(Cl)ccc1-n1cncn1)c1cc(F)c(F)c(F)c1F,1%,22µM*,i,i,-5%,x
O=C(Nc1ccc2c(c1)OCCO2)C(c1ccncc1)n1c(=O)c(-c2cc3ccccc3[nH]2)nc2ccccc21 (configuration not stated),-7%,28µM*,i,i,x,x
O=C(Nc1c(Cl)cccc1Cl)c1cc(-c2ccc3c(c2)OCO3)on1,x,33%,i,i,-2%,x
COc1ccc(N2CCN(C(=O)c3nn(C)c4c3CSc3ccccc3-4)CC2)cc1,x,13µM*,i,i,-4%,x
COc1ccc(OC)c(-c2nn(-c3ccccc3)cc2C(=O)N2CCc3ccccc3C2)c1,-2%[1.84 µM],13µM*,i,u,-7%,x
CCn1c(/C=C/c2ccccc2)nc2ccccc2c1=O,-1%,35µM*,i,i,1%,1%
O=S(=O)(NCC(c1ccccc1)N1CCc2ccccc21)c1ccc(Cl)cc1 (configuration not stated),x,11%,i,u,x,x
O=C(C1COc2ccccc2O1)N1CCOCC1 (configuration not stated),-3%,-19%,i,u,4%,-15%
C=CCNC(=O)/C(C#N)=C/c1ccccc1Cl,-1%,-76%,u,i,1%,-2%
NC(=O)/C(=N\OC(=O)c1ccco1)c1nc(-c2ccc(Br)cc2)cs1,-10%,16µM*,i,x,-4%,9%
Cc1ccc(CN2CC(C(=O)N3CCN(c4ccccc4Cl)CC3)CC2=O)cc1 (configuration not stated),0%[1.84 µM],35µM*,i,i,-3%,x
SMILES,aSyn rescue,TDP-43 yeast inh,Abeta yeast res,FUS yeast rescue,GRP78 ERSR act,MBNL1 CUG block
CC(C)CN1C(=O)[C@@]2(CC(=O)N(C)C2c2ccccc2)c2cc(-n3cc(CO)nn3)ccc21 (some centres not stated),x,x,x,i,x,x
CCOC(=O)C1=C(C)NC(C)=C(C(=O)OC)[C@@H]1c1cccc([N+](=O)[O-])c1,x,x,x,x,-4%,x
CCOC(=O)CCCC(=O)N1CCN(/[N+]([O-])=N/Oc2ccc([N+](=O)[O-])cc2[N+](=O)[O-])CC1,-84%,x,x,x,-12%,x
COc1ccc(-c2noc(CSc3nnc(Cc4ccccc4)n3-c3ccc(F)cc3)n2)cc1,x,35µM*,i,14µM*,-5%,x
CN1/C(=C/C(=O)c2nc(S(C)(=O)=O)ncc2Cl)C(C)(C)c2ccccc21,4%,13µM*,i,x,-15%,15%
CC(C)CN1C(=O)/C(=C/c2ccco2)NC1=S,-7%,u,i,i,-1%,-13%[11.5 µM]
COc1cccc(-c2cnc3c(NC=O)cc(-c4ccc(OC)cc4OC)cn23)c1,-7%,22µM*,i,u,-5%,x
COc1ccc2c(c1)OC(C)CN(CCC(=O)NCC1OCCc3ccccc31)C2 (configuration not stated),x,x,x,x,-3%,x
Cc1ccccc1CS(=O)(=O)c1ncc(Cl)c(C(=O)Nc2ccc(F)cc2)n1,-1%,11µM*,i,i,-15%,5%
O=C(/C=C/c1c(Cl)cccc1Cl)N1CCN(c2ncccn2)CC1,u,11µM*,i,i,1%,15%
CCOC(=O)C1=C(C)NC(C)=C(C(=O)OC)C1c1cccc([N+](=O)[O-])c1 (configuration not stated),20%,35µM*,i,i,-4%,22%
CCCC(=O)c1cc(F)c(N2CCN(C(=O)OCC)CC2)cc1C,-1%,16µM*,i,i,-7%,-2%
CCN(CC)c1ccc(NC(=O)COC(=O)/C=C/c2nc3ccccc3s2)cc1,4%,-12%,i,i,0%,1%
COCc1ccc(CN2Cc3cc(Cl)ccc3OC(C)C2)o1 (configuration not stated),x,x,x,x,-2%,x
CN(Cc1ccccc1)c1nc(-c2cccc([N+](=O)[O-])c2)nc2ccccc12,-11%,14µM*,i,i,-3%,-11%
COc1ccccc1Cn1c(CNS(=O)(=O)c2ccc(Cl)s2)nc2cccnc21,x,0%,i,i,-2%,x
COC(=O)[C@H](C)NC(=O)Nc1cccc(C(F)(F)F)c1,-1%,-11%,i,i,-4%,2%
COc1ccc(NC(=O)C2Cc3c(-c4ccccc4Oc4ccccc4)ccnc3O2)cc1OC (configuration not stated),6%,11µM*,i,u,-3%,x
O=C(Cn1ncc(Cl)c(Cl)c1=O)Nc1ccc2c(c1)OCO2,-10%,13%,i,i,-16%,x
CC(C)CN1C(=O)[C@@]2(CC(=O)N(C)C2c2ccccc2)c2cc(-n3cc(CCCC#N)nn3)ccc21 (some centres not stated),x,x,x,i,x,x
CC(=O)N[C@H]1C[C@@H]2O[C@H](CO)CC[C@@H]2O[C@@H]1CCc1ccc(-c2ccc(F)cc2)cc1,x,x,x,i,x,x
O=C(CN1C(=O)C2(OCCCO2)c2ccccc21)NCc1ccc2ccccc2c1,x,x,x,i,x,x
